Targets with a hit are over-represented here; the source holds about 7,900 in all. About 0.6% of all pairs of compound and target were hits. A number with no mark means an inactive call.

Common to all, as to experiment: log2 fold change, soluble protein after heating vs DMSO (PISA); higher = thermal stabilisation; K562 cells, 10 uM, 30 min; active = over 0.2 and 3.5 SD of the protein, either way, in both replicates (recomputed)
Compound in one experiment: C#Cc1cccc(Nc2ncnc3cc(OCCOC)c(OCCOC)cc23)c1 [erlotinib]
In a few lines: (§1)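 Aliquots of K562 cells (2×10^6 cells/mL) treated with 10 μM compound for 30 min were heated for 3 min over 48°C-58°C. After pooling and extraction in PBS with 0.5% NP-40 at 4°C, soluble protein from a 21,000xg, 90 min spin was quantified by TMTpro 16plex LC-MS/MS with channel sums equalised. Thermal stability is expressed against control samples, from duplicates, as a log2 fold change.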

Compound in experiment [1]: C/C(=N\NC(=O)C1=CC(=CC=C1)S(=O)(=O)N2CCOCC2)/C3=C(C=CC(=C3)Cl)O
The method in brief: as §1

Compound in experiment [2]: C1=CC(=C(C=C1Cl)C2=NC3=NC=CN=C3C(=N2)NC4=CC=NC=C4)F
In a few lines: as §1

Compound in experiment [3]: C1=CC(=CC=C1C2=NC3=C(N2)C=C(C=C3)C(=O)N)OC4=CC=C(C=C4)Cl
In a few lines: as §1

Compound in experiment [4]: C1=CC2=C(C=CC(=C2)/C=C\3/C(=O)NC(=NCC4=CC=CS4)S3)N=C1
The method in brief: as §1

Compound in experiment [5]: C1=CC2=NC=CN=C2C=C1/C=C/3\C(=O)NC(=O)S3
In a few lines: as §1

Compound in experiment [6]: C1=CC=C(C=C1)C2=NC(=C(N2)C3=CC=NC=C3)C4=CC(=C(C=C4)Cl)O
In a few lines: as §1

Compound in experiment [7]: C1=CC=C2C(=C1)C3=NNC4=CC=CC(=C43)C2=O
The method in brief: as §1

Compound in experiment [8]: C1CCN(C1)C(=O)NC2=CC=CC(=C2)NC3=NC=C(C(=N3)NCCC4=CN=CN4)Br
The method in brief: as §1

Compound in experiment [9]: C1CN(CCC1(CC2=CC=C(C=C2)Cl)N)C3=NC=NC4=C3C=CN4
The method in brief: as §1

Compound in a further experiment: C1COCCN1CCN2C3=CC=CC=C3N=C2NC(=O)C4=CC(=CC=C4)[N+](=O)[O-] [IRAK-1-4 Inhibitor I]
The method in brief: as §1

Compound in a further experiment: C=CC(=O)N1CCC[C@@H](n2nc(-c3ccc(Oc4ccccc4)cc3)c3c(N)ncnc32)C1 [ibrutinib]
In a few lines: as §1

Compound in experiment [10]: CC(=O)c1cnc2ccc(-c3cc(Cl)c(O)c(Cl)c3)nc2c1N[C@H]1CC[C@H](CN(C)C)CC1
In a few lines: as §1

Compound in the next experiment: CC(C)(C)Cn1c(N)nc2ccc(-c3[nH]c(C(C)(C)C)nc3-c3ccc(F)cc3)nc21 [ralimetinib]
The method in brief: as §1

Compound in experiment [11]: CC(C)(O)CC(=O)NCCn1ccc2ncnc(Nc3ccc(Oc4cccc(C(F)(F)F)c4)c(Cl)c3)c21
In a few lines:
as §1

Compound in experiment [12]: CC(C)C1=C2N=C(C=C(N2N=C1)NCC3=CC=CC=C3)NCCCCCCN
In a few lines:
as §1

Compound in experiment [13]: CC(C)C[C@@H](C=O)NC(=O)[C@H](CC(C)C)NC(=O)[C@H](CC(C)C)NC(=O)OCc1ccccc1
In a few lines:
as §1

Compound in a further experiment: CC(C)N(C[C@H]1O[C@@H](n2cnc3c(N)ncnc32)[C@H](O)[C@@H]1O)[C@H]1C[C@@H](CCc2nc3cc(C(C)(C)C)ccc3[nH]2)C1 [pinometostat]
The method in brief: as §1

Compound in experiment [14]: CC1=C(C(CC(=O)N1)C2=CC=C(C=C2)C(F)(F)F)C(=O)NC3=C(C=C4C(=C3)C=NN4)F
In a few lines:
as §1

Compound in experiment [15]: CC1=C(C2=C(C=C1)C(=O)C3=CC=CC=C3N2CCCN)C
The method in brief:
as §1

UniProt P0C0L4, sequence (P0C0L4 whole entry, looked up): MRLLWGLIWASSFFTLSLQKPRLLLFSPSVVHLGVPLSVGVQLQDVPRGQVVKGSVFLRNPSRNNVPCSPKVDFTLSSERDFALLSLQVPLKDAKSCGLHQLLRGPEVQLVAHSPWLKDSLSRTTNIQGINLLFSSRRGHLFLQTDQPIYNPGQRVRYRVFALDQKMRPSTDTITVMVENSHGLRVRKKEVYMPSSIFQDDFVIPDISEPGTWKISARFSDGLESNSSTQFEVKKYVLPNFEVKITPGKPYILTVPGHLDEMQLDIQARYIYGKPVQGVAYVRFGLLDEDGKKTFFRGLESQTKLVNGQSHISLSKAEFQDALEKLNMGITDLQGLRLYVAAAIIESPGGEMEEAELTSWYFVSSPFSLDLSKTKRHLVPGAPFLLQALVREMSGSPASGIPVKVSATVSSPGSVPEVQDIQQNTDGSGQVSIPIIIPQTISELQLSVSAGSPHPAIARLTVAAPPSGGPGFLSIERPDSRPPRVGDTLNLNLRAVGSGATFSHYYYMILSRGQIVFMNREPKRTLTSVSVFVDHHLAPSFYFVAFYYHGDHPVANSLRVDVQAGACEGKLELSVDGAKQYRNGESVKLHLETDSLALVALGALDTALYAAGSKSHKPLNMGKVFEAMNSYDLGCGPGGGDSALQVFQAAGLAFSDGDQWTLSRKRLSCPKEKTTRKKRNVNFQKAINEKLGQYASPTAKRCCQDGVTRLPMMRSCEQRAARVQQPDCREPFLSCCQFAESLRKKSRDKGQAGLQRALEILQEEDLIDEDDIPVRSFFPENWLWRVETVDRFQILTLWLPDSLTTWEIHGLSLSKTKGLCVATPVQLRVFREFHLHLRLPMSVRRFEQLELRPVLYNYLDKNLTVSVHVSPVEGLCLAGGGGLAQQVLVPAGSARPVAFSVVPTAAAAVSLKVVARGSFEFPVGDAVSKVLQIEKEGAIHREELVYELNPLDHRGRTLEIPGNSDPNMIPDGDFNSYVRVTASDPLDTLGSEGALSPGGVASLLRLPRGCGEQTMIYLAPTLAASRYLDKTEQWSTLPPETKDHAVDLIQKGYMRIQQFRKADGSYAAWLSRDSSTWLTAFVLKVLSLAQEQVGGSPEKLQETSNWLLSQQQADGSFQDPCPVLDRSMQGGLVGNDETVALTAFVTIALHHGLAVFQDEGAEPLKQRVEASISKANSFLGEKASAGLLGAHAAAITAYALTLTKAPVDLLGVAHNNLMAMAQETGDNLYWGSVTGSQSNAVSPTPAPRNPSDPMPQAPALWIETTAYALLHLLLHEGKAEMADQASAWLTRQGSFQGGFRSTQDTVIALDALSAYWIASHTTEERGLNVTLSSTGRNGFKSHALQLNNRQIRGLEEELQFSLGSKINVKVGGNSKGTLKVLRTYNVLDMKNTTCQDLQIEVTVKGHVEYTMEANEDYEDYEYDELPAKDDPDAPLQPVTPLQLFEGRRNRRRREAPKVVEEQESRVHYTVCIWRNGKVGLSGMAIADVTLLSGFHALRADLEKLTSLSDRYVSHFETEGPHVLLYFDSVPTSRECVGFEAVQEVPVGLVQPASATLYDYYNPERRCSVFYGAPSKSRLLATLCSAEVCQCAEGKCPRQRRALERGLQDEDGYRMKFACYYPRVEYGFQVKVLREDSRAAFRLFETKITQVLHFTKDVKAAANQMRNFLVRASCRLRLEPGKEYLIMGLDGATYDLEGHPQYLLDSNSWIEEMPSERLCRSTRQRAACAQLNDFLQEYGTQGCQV
UniProt O76031, sequence (O76031 whole entry, looked up): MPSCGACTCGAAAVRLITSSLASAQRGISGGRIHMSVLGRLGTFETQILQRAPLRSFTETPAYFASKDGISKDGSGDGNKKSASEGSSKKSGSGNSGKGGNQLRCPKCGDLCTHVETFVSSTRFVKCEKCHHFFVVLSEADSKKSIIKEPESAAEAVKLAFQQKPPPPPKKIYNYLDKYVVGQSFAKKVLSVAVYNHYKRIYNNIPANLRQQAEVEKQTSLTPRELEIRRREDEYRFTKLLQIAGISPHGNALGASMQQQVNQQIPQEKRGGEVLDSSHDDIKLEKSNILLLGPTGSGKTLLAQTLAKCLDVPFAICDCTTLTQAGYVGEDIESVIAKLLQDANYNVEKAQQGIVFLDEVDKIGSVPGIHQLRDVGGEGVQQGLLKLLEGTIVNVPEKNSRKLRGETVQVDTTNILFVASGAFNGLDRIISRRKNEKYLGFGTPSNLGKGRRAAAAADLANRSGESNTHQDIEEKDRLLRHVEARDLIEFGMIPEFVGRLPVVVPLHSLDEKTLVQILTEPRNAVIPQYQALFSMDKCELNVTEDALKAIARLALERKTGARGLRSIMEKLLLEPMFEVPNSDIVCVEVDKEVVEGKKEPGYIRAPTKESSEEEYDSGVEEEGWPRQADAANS
UniProt P83916, sequence (P83916 whole entry, looked up): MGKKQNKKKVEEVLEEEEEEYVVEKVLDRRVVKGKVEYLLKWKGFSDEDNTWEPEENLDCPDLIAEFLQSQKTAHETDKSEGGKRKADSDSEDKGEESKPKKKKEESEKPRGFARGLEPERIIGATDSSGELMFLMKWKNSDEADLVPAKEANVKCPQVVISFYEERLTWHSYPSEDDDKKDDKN
UniProt Q9H9S4, sequence (Q9H9S4 whole entry, looked up): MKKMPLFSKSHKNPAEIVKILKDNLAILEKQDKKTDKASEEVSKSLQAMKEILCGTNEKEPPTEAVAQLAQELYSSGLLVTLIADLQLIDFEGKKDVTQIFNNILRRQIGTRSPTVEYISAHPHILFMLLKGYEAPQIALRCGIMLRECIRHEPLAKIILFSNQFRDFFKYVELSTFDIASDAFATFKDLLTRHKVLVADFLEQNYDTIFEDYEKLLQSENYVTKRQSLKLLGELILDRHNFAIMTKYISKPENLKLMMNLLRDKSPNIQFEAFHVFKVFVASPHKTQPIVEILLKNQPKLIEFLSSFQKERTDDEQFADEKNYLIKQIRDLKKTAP
UniProt P61024, sequence (P61024 whole entry, looked up): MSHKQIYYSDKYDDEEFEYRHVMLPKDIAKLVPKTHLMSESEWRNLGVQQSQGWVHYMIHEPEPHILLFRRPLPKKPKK
UniProt P51946, sequence (P51946 whole entry, looked up): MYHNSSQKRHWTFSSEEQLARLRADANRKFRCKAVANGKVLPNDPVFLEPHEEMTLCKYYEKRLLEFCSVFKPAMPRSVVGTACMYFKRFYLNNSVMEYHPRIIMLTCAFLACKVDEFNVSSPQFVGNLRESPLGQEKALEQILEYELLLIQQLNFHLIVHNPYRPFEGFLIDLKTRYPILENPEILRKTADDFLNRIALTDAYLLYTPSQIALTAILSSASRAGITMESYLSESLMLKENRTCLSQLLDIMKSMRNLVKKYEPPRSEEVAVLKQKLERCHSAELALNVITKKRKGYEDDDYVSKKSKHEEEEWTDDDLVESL

For CNOT1 (UniProt A5YKK6), the log2 fold change with erlotinib is 0.013; in [1], 0.102; in [2], -0.003; in experiment [3] it was -0.007; in [4] it was 0.035; in experiment [5], 0.001. For the same target, the log2 fold change in experiment [6] was 0.014; in experiment [7], -0.004; in experiment [8] it was -0.009; in experiment [9] it was -0.008; with IRAK-1-4 Inhibitor I, -0.07; in the experiment with ibrutinib, -0.024. Further, the log2 fold change in experiment [10] is -0.029; with ralimetinib it was 0.028; in [11], -0.063; in experiment [12], -0.101; in experiment [13], 0.039; in the experiment with pinometostat, 0.027. For the same target, the log2 fold change in [14] is 0.009; in [15], 0.063.

Regarding CKS1B (UniProt P61024), the log2 fold change in the experiment with erlotinib was -0.014; in [1], 0; in experiment [2] it was 0.028; in experiment [3], -0.013; in [4], 0.044; in experiment [5] it was 0.029. Further, the log2 fold change was 0.11 in experiment [6]; -0.045 in [7]; -0.012 in experiment [8]; 0.034 in experiment [9]; -0.011 with IRAK-1-4 Inhibitor I; -0.008 with ibrutinib. The log2 fold change in [10] was -0.127; in the experiment with ralimetinib, 0.222 (active); in experiment [11] it was 0.001; in experiment [12] it was 0.027; in experiment [13], -0.031; with pinometostat it was -0.044. In addition, the log2 fold change in experiment [14] is 0.036; in experiment [15] it was 0.054.

CBX1 (UniProt P83916): the log2 fold change with erlotinib was 0.025; in experiment [1] it was -0.044; in experiment [2], 0.022; in [3], 0.072; in experiment [4], 0.004; in experiment [5], 0.089. Besides, the log2 fold change in experiment [6] was -0.055; in experiment [7], -0.026; in [8], -0.007; in [9] it was -0.027; with IRAK-1-4 Inhibitor I, -0.105; with ibrutinib, -0.001. The log2 fold change was -0.038 in experiment [10]; -0.054 with ralimetinib; 0.013 in experiment [11]; 0.034 in experiment [12]; -0.007 in [13]; -0.143 with pinometostat. The results for the log2 fold change in experiment [14] and in experiment [15] were -0.026 and -0.288 (active), respectively.

For the target CAB39L (UniProt Q9H9S4), the log2 fold change was -0.026 with erlotinib; -0.001 in experiment [1]; -0.088 in experiment [2]; 0.065 in experiment [3]; 0.042 in experiment [4]; 0.015 in experiment [5]. Moreover, the log2 fold change in experiment [6] is 0.007; in [7] it was -0.117; in experiment [8] it was -0.068; in experiment [9] it was -0.306; in the experiment with IRAK-1-4 Inhibitor I, 0.018; in the experiment with ibrutinib it was 0.001. Besides, the log2 fold change in experiment [10] was -0.126; with ralimetinib it was 0.057; in experiment [11] it was -0.152; in experiment [12], -0.024; in experiment [13] it was 0.032; with pinometostat, 0.102. In addition, the log2 fold change in experiment [15] is -0.483.

Consider CCNH (UniProt P51946), for which the log2 fold change is -0.022 with erlotinib; 0.021 in [1]; 0.034 in experiment [2]; -0.016 in experiment [3]; -0.045 in [4]; 0.031 in experiment [5]. In addition, the log2 fold change in experiment [6] was 0.022; in experiment [7] it was -0.004; in experiment [8] it was -0.011; in [9] it was -0.015; with IRAK-1-4 Inhibitor I, -0.01; in the experiment with ibrutinib it was -0.04. Besides, the log2 fold change in [10] was -0.24 (active); with ralimetinib it was -0.04; in [11] it was -0.009; in experiment [12], 0.084; in [13] it was -0.053; with pinometostat, 0.022. Also, the log2 fold change is 0.045 in experiment [14] and -0.01 in experiment [15].

CLPX (UniProt O76031): the log2 fold change in the experiment with erlotinib is -0.062; in experiment [1], 0.056; in experiment [2], 0.01; in experiment [3], 0.004; in experiment [4] it was -0.009; in experiment [5], 0.036. Further, the log2 fold change in experiment [6] is -0.008; in [7], -0.034; in experiment [8] it was -0.03; in [9], -0.003; with IRAK-1-4 Inhibitor I it was 0.002; in [10], 0.006. The log2 fold change in the experiment with ralimetinib is -0.03; in experiment [11], -0.02; in experiment [12], 0.048; in experiment [13], -0.055; with pinometostat, -0.026; in [14], 0.004. Also, the log2 fold change in experiment [15] is 0.012.

Turning to C4A (UniProt P0C0L4), the log2 fold change is -0.117 in the experiment with erlotinib; -0.05 in experiment [1]; 0.024 in [2]; 0.078 in experiment [3]; 0.12 in [4]; -0.032 in [5]. In addition, the log2 fold change in experiment [6] was 0.002; in experiment [7], -0.132; in [8] it was 0.072; in experiment [9] it was 0.104; in the experiment with IRAK-1-4 Inhibitor I, 0.017; in the experiment with ibrutinib it was 0.08. In addition, the log2 fold change in experiment [10] is -0.01; in the experiment with ralimetinib, -0.083; in experiment [11] it was 0.226; in [12], 0.111; in experiment [13] it was 0.01; with pinometostat, -0.11. For the same target, the log2 fold change was 0.086 in [14] and -0.192 in [15].
